Laboratory results: PubChem BioAssay (NCI)
The panel holds about 83,000 compounds, 20% with a hit somewhere; the sample as a whole holds those more often.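 Cell lines were cultured in 96-well plates, exposed to a single compound concentration, and assessed for percent growth 48 hours later.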 Unmarked numbers belong to inactive results. Calls of active or inactive are those of the source. The calls were made as follows: active = growth percent below 10; inactive = the rest.

Experiments:
Test in all cases: NCI-60 one-dose screen, 48 h (100 = growth as untreated, 0 = no growth, -100 = all killed)
Details in all cases: 10 µM unless noted
SK-MEL-2 melanoma = test system: SK-MEL-2 melanoma
EKVX NSCLC = test system: EKVX NSCLC
SN12C renal = test system: SN12C renal
TK-10 renal = test system: TK-10 renal
ACHN renal = test system: ACHN renal
CAKI-1 renal = test system: CAKI-1 renal
A498 renal = test system: A498 renal
CCRF-CEM leukemia = test system: CCRF-CEM leukemia
MOLT-4 leukemia = test system: MOLT-4 leukemia
RPMI-8226 leukemia = test system: RPMI-8226 leukemia
OVCAR-8 ovarian = test system: OVCAR-8 ovarian
OVCAR-5 ovarian = test system: OVCAR-5 ovarian
OVCAR-4 ovarian = test system: OVCAR-4 ovarian
SK-OV-3 ovarian = test system: SK-OV-3 ovarian
IGROV1 ovarian = test system: IGROV1 ovarian
OVCAR-3 ovarian = test system: OVCAR-3 ovarian
HS 578T breast = test system: HS 578T breast
SR leukemia = test system: SR leukemia
NCI/ADR-RES ovarian = test system: NCI/ADR-RES ovarian
UO-31 renal = test system: UO-31 renal

O=c1[nH][n+](-c2ccc(Br)cc2)no1
growth (SK-MEL-2 melanoma): 55.8% | growth (EKVX NSCLC): 60.8% | growth (SN12C renal): 66.7% | growth (TK-10 renal): 63.8% | growth (ACHN renal): 37.8% | growth (CAKI-1 renal): 18.5% | growth (A498 renal): 93.8% | growth (CCRF-CEM leukemia): 55.1% | growth (MOLT-4 leukemia): 41.5% | growth (RPMI-8226 leukemia): 56.6% | growth (OVCAR-8 ovarian): 55.7% | growth (OVCAR-5 ovarian): 74.7% | growth (OVCAR-4 ovarian): 57.9% | growth (SK-OV-3 ovarian): 82.3% | growth (IGROV1 ovarian): 62.1% | growth (OVCAR-3 ovarian): 58.8% | growth (HS 578T breast): 97.7%

COc1cccc2c(=O)c3c(sc12)c(N1CCNCC1)nc1ccccc13
growth (SK-MEL-2 melanoma): 112% | growth (EKVX NSCLC): 95.6% | growth (SN12C renal): 64.3% | growth (TK-10 renal): 90.7% | growth (ACHN renal): 53.1% | growth (CAKI-1 renal): 45.8% | growth (A498 renal): 61.8% | growth (CCRF-CEM leukemia): 13.8% | growth (MOLT-4 leukemia): -13.3% (active) | growth (SR leukemia): -33.9% (active) | growth (OVCAR-8 ovarian): 53.2% | growth (OVCAR-5 ovarian): 94.9% | growth (OVCAR-4 ovarian): -41.4% (active) | growth (SK-OV-3 ovarian): 83% | growth (IGROV1 ovarian): 63.3% | growth (OVCAR-3 ovarian): -43.8% (active) | growth (HS 578T breast): 89.5% | growth (NCI/ADR-RES ovarian): 73.2%

c1cc(-c2nnc(SSc3ncnc4nc[nH]c34)o2)ccn1
growth (SK-MEL-2 melanoma): 15.9% | growth (EKVX NSCLC): 82.3% | growth (SN12C renal): 55.8% | growth (TK-10 renal): 17% | growth (ACHN renal): 45% | growth (CAKI-1 renal): -6.89% (active) | growth (A498 renal): 63% | growth (CCRF-CEM leukemia): 21.8% | growth (MOLT-4 leukemia): 18% | growth (RPMI-8226 leukemia): 16.1% | growth (OVCAR-8 ovarian): 20.4% | growth (OVCAR-5 ovarian): 39.7% | growth (OVCAR-4 ovarian): 63.3% | growth (SK-OV-3 ovarian): 32.8% | growth (IGROV1 ovarian): 48.2% | growth (OVCAR-3 ovarian): 31.1% | growth (HS 578T breast): 66% | growth (NCI/ADR-RES ovarian): 27.3%

O=c1c2cc(F)ccc2sc2c(N3CCNCC3)nc3ccccc3c12
growth (SK-MEL-2 melanoma): 103% | growth (EKVX NSCLC): 72.5% | growth (SN12C renal): 61.7% | growth (TK-10 renal): 58.8% | growth (ACHN renal): 7.74% (active) | growth (CAKI-1 renal): -48.4% (active) | growth (A498 renal): 30.3% | growth (CCRF-CEM leukemia): -27.5% (active) | growth (MOLT-4 leukemia): -33.5% (active) | growth (SR leukemia): -56.3% (active) | growth (OVCAR-8 ovarian): 11% | growth (OVCAR-5 ovarian): 73.1% | growth (OVCAR-4 ovarian): -22.2% (active) | growth (SK-OV-3 ovarian): 84.4% | growth (IGROV1 ovarian): 48% | growth (OVCAR-3 ovarian): -79.6% (active) | growth (HS 578T breast): 46.3% | growth (NCI/ADR-RES ovarian): 18.7%

c1ccc(CO[C@H]2CO[C@H]3[C@@H]2OC[C@@H]3Oc2ccc(Nc3ncnc4ccsc34)cc2)cc1
growth (SK-MEL-2 melanoma): 84% | growth (EKVX NSCLC): 62.3% | growth (SN12C renal): 69.3% | growth (TK-10 renal): 99.6% | growth (ACHN renal): 72.1% | growth (CAKI-1 renal): 74.7% | growth (A498 renal): 33.2% | growth (CCRF-CEM leukemia): 77.7% | growth (MOLT-4 leukemia): 64.5% | growth (SR leukemia): 60.6% | growth (OVCAR-8 ovarian): 81.6% | growth (OVCAR-5 ovarian): 94.9% | growth (OVCAR-4 ovarian): 81.8% | growth (SK-OV-3 ovarian): 95.8% | growth (IGROV1 ovarian): 70.3% | growth (OVCAR-3 ovarian): 93.7% | growth (HS 578T breast): 90.5% | growth (NCI/ADR-RES ovarian): 73.3%

COc1cc2cc(Oc3ccc(NC(=O)Nc4ccc(Cl)c(Cl)c4)cc3)c(C)nc2cc1OCCN1CCOCC1
growth (SK-MEL-2 melanoma): 107% | growth (EKVX NSCLC): 66.4% | growth (SN12C renal): 91.5% | growth (TK-10 renal): 124% | growth (ACHN renal): 93.4% | growth (CAKI-1 renal): 87.5% | growth (A498 renal): 72.8% | growth (CCRF-CEM leukemia): 65% | growth (MOLT-4 leukemia): 62.7% | growth (SR leukemia): 5.6% (active) | growth (OVCAR-8 ovarian): 91.1% | growth (OVCAR-5 ovarian): 127% | growth (OVCAR-4 ovarian): 85% | growth (SK-OV-3 ovarian): 111% | growth (IGROV1 ovarian): 97.8% | growth (OVCAR-3 ovarian): 106% | growth (HS 578T breast): 102% | growth (NCI/ADR-RES ovarian): 91.4%

COc1nc2ccccc2cc1-c1nc2c(cnn2-c2ccccc2)c(=O)[nH]1
growth (SK-MEL-2 melanoma): 12.9% | growth (EKVX NSCLC): 58.5% | growth (SN12C renal): 65.8% | growth (TK-10 renal): 72% | growth (ACHN renal): 57.6% | growth (CAKI-1 renal): 42.1% | growth (A498 renal): 18.9% | growth (CCRF-CEM leukemia): 21.1% | growth (MOLT-4 leukemia): 40.4% | growth (RPMI-8226 leukemia): 44.2% | growth (OVCAR-8 ovarian): 63.3% | growth (OVCAR-5 ovarian): 79.5% | growth (OVCAR-4 ovarian): 76.2% | growth (SK-OV-3 ovarian): 53.8% | growth (IGROV1 ovarian): 48.1% | growth (OVCAR-3 ovarian): 7.05% (active) | growth (HS 578T breast): 50.2% | growth (NCI/ADR-RES ovarian): 40.7%

COc1ccc(-c2nc(NN)c3c(C)nn(-c4ccc(F)cc4)c3n2)cc1
growth (SK-MEL-2 melanoma): 24.1% | growth (SN12C renal): 44.5% | growth (UO-31 renal): 51.2% | growth (TK-10 renal): 77.3% | growth (ACHN renal): 40.2% | growth (CAKI-1 renal): 36.9% | growth (A498 renal): 20.8% | growth (CCRF-CEM leukemia): 23.4% | growth (MOLT-4 leukemia): 37.5% | growth (SR leukemia): 28.3% | growth (RPMI-8226 leukemia): 54.8% | growth (OVCAR-5 ovarian): 95.6% | growth (OVCAR-4 ovarian): 62.7% | growth (SK-OV-3 ovarian): 29.4% | growth (IGROV1 ovarian): 51.2% | growth (OVCAR-3 ovarian): 12% | growth (HS 578T breast): 25% | growth (NCI/ADR-RES ovarian): 34.7%
